Data on five compounds can be found in PubChem BioAssay (NCATS).

Molecules are shown by their SMILES. Records with an inconclusive call do not appear. Activity calls are given as the source filed them. Unless noted, the call rests on the fitted dose curve; in most records, active means well fitted curve in either direction with a large enough effect (not every such curve was filed as active); inconclusive means small, poorly fitted or top-dose-only effect, or another doubt; inactive means flat fitted curve, though single readings scatter.

In assay [1] the target is Lysosomal acid glucosylceramidase (Homo sapiens) (UniProt P04062). The experiment in a line: Glucocerebrosidase-p2 (AID 348; in the data active means potency below about 10 µM; further: potency means the concentration at half of the fitted maximal effect). The settings on record: purified GBA, blue fluorogenic substrate, 40 min. Summed up:
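Normal human glucocerebrosidase (0.2 nM) with blue fluorogenic substrate (80 uM final) in citrate/phosphate pH 5.9 with 10mM sodium taurocholate, 0.01% tween-20; 40 min RT, NaOH/glycine stop; fluorescence Ex 365/Em 440; AC50 from a titration from 0.6 nM upwards.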

Assay [2] in a line: AP1 Signaling Pathway (AID 357).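 Further: ME-180 reporter cells stimulated with EGF at its EC50 level; on the % scale 0 is the no-effect control and ±100 the full control effect.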 The settings on record: ME-180 AP-1-bla reporter, EGF-induced, beta-lactamase ratio, 5 h; at 7.69 µM (top of the series) unless noted. Summed up: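 AP-1-bla ME-180 cells, Opti-MEM + 0.5% dialyzed FBS, plated overnight 37 °C. Cpd titration + EC50 EGF, 5 h 37 °C. CCF4 2.5 h RT; ex 405, em 460/530 ratio → %activity, AC50.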
Assay [3] deals with Cytochrome P450 1A2 (Homo sapiens) (UniProt P05177). The assay is described as follows: p450-cyp1a2 (AID 410; calls by dose curve; further: potency means the concentration at half of the fitted maximal effect;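 on activity change, negative = inhibition: -100% = full effect of reference inhibitor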). The settings on record: recombinant CYP1A2, luciferin-ME demethylation, luminescence; series mostly up to 57 µM. In short, it runs like this:
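20nM CYP1A2, 100uM Luciferin-ME (=Km), 100mM KPO4; cpd 10 min RT; +NADPH regen, 60 min RT; stop/detect 20 min; luminescence. Normalized to furafylline 57 uM = full inhibition.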

The nature of assay [4]: Stat Signaling Pathway (AID 446).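 Further: ME-180 cervical cancer cells given 40 pM IL-6 alongside compound; SIE-controlled beta-lactamase reporter measured as 460/530 nm FRET emission ratio; on the % scale 0 is the no-effect control and ±100 the full control effect.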 The settings on record: ME-180 SIE beta-lactamase reporter, IL-6 stimulated, 5 h; at 7.69 µM (top of the series) unless noted. In short, it runs like this: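 Overnight-plated ME-180 cells bearing a STAT Inducible Element beta-lactamase reporter; 5 h co-exposure to compound and 40 pM IL-6; values normalized to 300 pM IL-6 and 125 nM JAK inhibitor controls.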

In assay [5] the target is Mitogen-activated protein kinase 10 (Mus musculus) (UniProt Q61831). The experiment in a line: JNK3 AlphaScreen Assay (AID 530).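 Further: kinase came from lysate of stimulated human HepG2 cells; signal reports phosphorylation of biotinylated GST-cJun 1-79 at Ser73 with 10 µM ATP; on the % scale 0 is the no-effect control and ±100 the full control effect.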 The settings on record: JNK3 lysate, c-Jun phosphorylation; series mostly up to 57.1 µM. In short, it runs like this: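 Kinase buffer: 20 mM Tris-HCl pH 7.6, 10 mM MgCl2, 1 mM DTT, 0.1 mM Na3VO4, 0.01% Tween-20; ATP 10 uM. Substrate biotin-GST-cJun(1-79), enzyme from activated HepG2 lysates. Detection by Ser73 phospho-antibody AlphaScreen.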
A general note: In Alpha technology, singlet oxygen from a donor bead excites a nearby acceptor bead.

In assay [6] the target is 3',5'-cyclic-AMP phosphodiesterase 4B (Homo sapiens) (UniProt Q07343). The assay is described as follows: qHTS Assay for Inhibitors of PDE-IV (AID 607; active means well fitted activation curve with a large enough effect in the main read-out, with a control signal flat, not every such curve was filed as active; further: % of control where 0% means no effect). The settings on record: HEK293 ACTOne CNG channel cells, membrane potential fluorescence; series mostly up to 22.9 µM. Summed up: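 Live HEK293 cells with a modified cyclic nucleotide-gated (CNG) channel report intracellular cAMP via membrane-potential dye fluorescence (ex 535/em 590 nm). Endogenous PDE-IV was targeted. Compounds were tested at up to 22.9 uM final; RO 20-1724 100 uM served as control.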
In general terms: In qHTS, concentration-response curves come from the screen itself.

Assay [7] addresses Cytochrome P450 3A4 (Homo sapiens) (UniProt P08684). The assay is described as follows: qHTS Assay for Activators of Cytochrome P450 3A4 (AID 885; active means well fitted curve in the direction sought with a large enough effect; an effect the other way counts as inactive or inconclusive; further: nearly all actives have a fitted effect of over 65% in size). The settings on record: recombinant CYP3A4, Luciferin-PPXE luminescence, 60 min; series mostly up to 57.1 µM. Summed up:
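Using 20nM recombinant human CYP3A4 in potassium phosphate (200mM), substrate Luciferin-PPXE at 25uM, luminescent luciferin detection followed a 60-min RT NADPH reaction; data scaled to 57 uM ketoconazole.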

A short description of assay [8]: qHTS Assay for Identification of Small Molecule Agonists for Hypoxia Response Element Signaling Pathway (AID 914; active means well fitted activation curve with a large enough effect in the signal ratio, with a control signal flat, not every such curve was filed as active; the % refers to the signal ratio; further: % of control where 0% means no effect). The settings on record: ME-180 (cervical carcinoma) HRE-bla reporter, beta-lactamase ratio, CoCl2, 17 h; activation: stronger effect = higher value. In short, it runs like this: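 HRE-bla ME-180 assay for agonist-like enhancement of an EC50 CoCl2 stimulus: 17 h at 37 degrees Celsius, CCF4 for 2.5 h, ratiometric 460/530 nm signal converted to %Activity and fitted to AC50.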

Assay [9] is described as follows: qHTS Assay for Lipid Storage Modulators (AID 1519; calls by dose curve). The settings on record: Drosophila S3 cells, BODIPY lipid droplet/cell ratio, laser cytometry, cells loaded with oleic acid; for activity change, negative = inhibition: at 57.5 µM (top of the series). Summed up: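 Cells seeded at 5,000 per well were treated with compounds over a concentration series and loaded with oleic acid (400 uM, as added). Lipid droplet fluorescence (488 nm excitation, 500-530 nm channel) was read by laser-scanning cytometry and normalized to 20 uM Triacsin C.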

Assay [10] is described as follows: Primary qHTS for small molecule stabilizers of the endoplasmic reticulum resident proteome: Secreted ER Calcium Modulated Protein (SERCaMP) assay (AID 1508630; active means well fitted curve in the direction sought with a large enough effect; an effect the other way counts as inactive or inconclusive; further: on the % scale 0 is the no-effect control and ±100 the full control effect). The settings on record: SH-SY5Y GLuc-SERCaMP (Gaussia luciferase released on ER calcium loss) secretion, thapsigargin, luminescence; series mostly up to 38.4 µM. In short, it runs like this:
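The SH-SY5Y reporter protocol was run at 3 concentrations up to 38.3 uM (primary) or 11 concentrations (follow-up): 16 h compound, 100 nM thapsigargin for 4 h, then extracellular luciferase luminescence.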

Assay [11] has as its target Glucocorticoid receptor (Homo sapiens) (UniProt P04150). The experiment in a line: GR-EFC Redistribution (AID 451; calls by dose curve; further: potency means the concentration at half of the fitted maximal effect). The settings on record: CHO-K1 GR-EFC translocation, beta-gal luminescence, 2 h. Summed up: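 Translocation of GR-ED fusion to nuclear EA restores b-gal, read by luminescence after 1 h room-temperature detection. Engineered CHO-K1 biosensor cells, 1,000/well, exposed 2 h at 37 C to titrations up to 46 uM final.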

Assay [12] has as its target Cytochrome P450 2C19 (Homo sapiens) (UniProt P33261). The experiment in a line: qHTS Assay for Inhibitors and Substrates of Cytochrome P450 2C19 (AID 899; active means well fitted curve in the direction sought with a large enough effect; an effect the other way counts as inactive or inconclusive; further: potency means the concentration at half of the fitted maximal effect; nearly all actives have a fitted effect of over 60% in size). The settings on record: recombinant CYP2C19, luciferin-H EGE luminescence; series mostly up to 57.1 µM. Summed up:
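5nM enzyme + 10uM Luciferin-H EGE (=KM), 50mM KPO4; cpd pin-transferred, 10 min 37C; NADPH regen, 60 min 37C; stopped w/ luciferin detection reagent, 20 min; luminescence. Normalized to 57uM ketoconazole (AC100).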

Assay [13] has as its target Cytochrome P450 2D6 (Homo sapiens) (UniProt P10635). The assay is described as follows: qHTS Assay for Inhibitors and Substrates of Cytochrome P450 2D6 (AID 891; active means well fitted curve in the direction sought with a large enough effect; an effect the other way counts as inactive or inconclusive; further: potency means the concentration at half of the fitted maximal effect; nearly all actives have a fitted effect of over 60% in size). The settings on record: recombinant CYP2D6, luciferin-ME EGE luminescence; series mostly up to 57.1 µM. In short, it runs like this:
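Luminescent read-out of luciferin formed by 5 nM human CYP2D6 demethylating 30 uM Luciferin-ME EGE (Km level) over 60 min at room temperature after NADPH regeneration addition. Data normalized to full inhibition by 1.43 uM quinidine.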

Setting [14] is: measured here: cell count channel max response.
Setting [15] is: measured here: lipid channel max response.

Sequence of Lysosomal acid glucosylceramidase (Homo sapiens) (P04062 whole entry, looked up): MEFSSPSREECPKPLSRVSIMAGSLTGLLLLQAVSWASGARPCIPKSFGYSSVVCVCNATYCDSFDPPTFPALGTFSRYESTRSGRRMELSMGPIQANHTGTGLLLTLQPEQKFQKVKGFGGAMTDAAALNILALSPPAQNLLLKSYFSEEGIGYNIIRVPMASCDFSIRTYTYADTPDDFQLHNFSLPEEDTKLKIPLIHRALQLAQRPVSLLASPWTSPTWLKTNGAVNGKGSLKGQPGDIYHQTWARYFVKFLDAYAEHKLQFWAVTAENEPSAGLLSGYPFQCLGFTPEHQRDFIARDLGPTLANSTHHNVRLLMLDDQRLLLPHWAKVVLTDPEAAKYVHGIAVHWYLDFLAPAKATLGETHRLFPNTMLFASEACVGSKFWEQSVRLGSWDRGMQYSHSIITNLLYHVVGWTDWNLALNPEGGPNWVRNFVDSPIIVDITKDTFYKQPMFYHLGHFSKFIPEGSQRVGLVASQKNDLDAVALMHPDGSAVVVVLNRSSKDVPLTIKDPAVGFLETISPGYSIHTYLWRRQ
Sequence of Glucocorticoid receptor (Homo sapiens) (P04150 whole entry, looked up, the tested form may be a part): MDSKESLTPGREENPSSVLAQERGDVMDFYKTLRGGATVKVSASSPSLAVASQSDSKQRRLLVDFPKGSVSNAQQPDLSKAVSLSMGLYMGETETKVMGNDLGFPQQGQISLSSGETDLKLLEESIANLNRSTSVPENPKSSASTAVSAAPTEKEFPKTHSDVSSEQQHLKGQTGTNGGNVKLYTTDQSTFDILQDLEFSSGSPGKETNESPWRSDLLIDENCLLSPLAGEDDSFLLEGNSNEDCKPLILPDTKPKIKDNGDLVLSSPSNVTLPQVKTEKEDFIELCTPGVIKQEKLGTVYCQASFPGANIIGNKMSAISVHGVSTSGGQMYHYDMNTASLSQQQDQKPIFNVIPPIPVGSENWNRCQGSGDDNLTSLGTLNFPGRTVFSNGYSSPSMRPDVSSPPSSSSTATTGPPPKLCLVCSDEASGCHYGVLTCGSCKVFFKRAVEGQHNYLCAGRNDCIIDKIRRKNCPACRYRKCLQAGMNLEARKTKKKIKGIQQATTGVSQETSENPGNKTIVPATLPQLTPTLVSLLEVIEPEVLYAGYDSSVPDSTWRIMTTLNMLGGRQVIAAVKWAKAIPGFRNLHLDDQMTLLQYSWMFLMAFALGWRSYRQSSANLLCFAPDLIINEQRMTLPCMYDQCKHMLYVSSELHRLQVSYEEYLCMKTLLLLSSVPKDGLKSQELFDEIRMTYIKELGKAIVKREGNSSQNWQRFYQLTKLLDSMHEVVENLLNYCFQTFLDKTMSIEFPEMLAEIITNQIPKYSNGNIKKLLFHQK
Sequence of Cytochrome P450 1A2 (Homo sapiens) (P05177 whole entry, looked up): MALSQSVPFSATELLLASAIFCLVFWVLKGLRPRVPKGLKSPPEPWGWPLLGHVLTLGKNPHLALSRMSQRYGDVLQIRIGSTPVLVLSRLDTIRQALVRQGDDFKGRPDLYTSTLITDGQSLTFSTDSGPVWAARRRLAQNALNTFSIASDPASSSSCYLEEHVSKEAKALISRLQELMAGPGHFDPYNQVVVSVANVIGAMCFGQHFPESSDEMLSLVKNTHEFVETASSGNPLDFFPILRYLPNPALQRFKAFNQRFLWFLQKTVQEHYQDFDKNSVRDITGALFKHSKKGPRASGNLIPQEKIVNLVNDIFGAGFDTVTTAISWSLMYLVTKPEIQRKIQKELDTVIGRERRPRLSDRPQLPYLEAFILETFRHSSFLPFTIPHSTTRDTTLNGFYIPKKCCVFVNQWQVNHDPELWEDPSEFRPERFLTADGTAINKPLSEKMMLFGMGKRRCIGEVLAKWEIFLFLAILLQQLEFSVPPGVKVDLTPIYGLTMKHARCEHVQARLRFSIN
Sequence of 3',5'-cyclic-AMP phosphodiesterase 4B (Homo sapiens) (Q07343 whole entry, looked up): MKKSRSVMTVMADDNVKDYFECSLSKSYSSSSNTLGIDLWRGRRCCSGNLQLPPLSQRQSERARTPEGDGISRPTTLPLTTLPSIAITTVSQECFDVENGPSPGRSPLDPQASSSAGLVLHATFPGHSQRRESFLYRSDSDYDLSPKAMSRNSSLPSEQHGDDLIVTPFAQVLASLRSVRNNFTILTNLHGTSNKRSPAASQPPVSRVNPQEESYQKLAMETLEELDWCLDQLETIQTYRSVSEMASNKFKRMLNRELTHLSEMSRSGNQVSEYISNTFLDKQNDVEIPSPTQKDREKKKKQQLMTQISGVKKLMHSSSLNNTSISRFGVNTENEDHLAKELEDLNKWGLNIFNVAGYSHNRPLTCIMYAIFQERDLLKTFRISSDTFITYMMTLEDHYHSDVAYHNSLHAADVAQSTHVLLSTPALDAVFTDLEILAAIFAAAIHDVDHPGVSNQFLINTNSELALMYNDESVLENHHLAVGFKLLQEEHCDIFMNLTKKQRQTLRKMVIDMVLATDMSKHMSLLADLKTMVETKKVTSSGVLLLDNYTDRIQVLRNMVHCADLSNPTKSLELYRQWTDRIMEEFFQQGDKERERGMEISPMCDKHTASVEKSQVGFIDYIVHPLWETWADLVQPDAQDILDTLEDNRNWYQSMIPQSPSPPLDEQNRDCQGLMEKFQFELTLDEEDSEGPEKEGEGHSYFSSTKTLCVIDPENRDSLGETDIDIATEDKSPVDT
Sequence of Cytochrome P450 3A4 (Homo sapiens) (P08684 whole entry, looked up): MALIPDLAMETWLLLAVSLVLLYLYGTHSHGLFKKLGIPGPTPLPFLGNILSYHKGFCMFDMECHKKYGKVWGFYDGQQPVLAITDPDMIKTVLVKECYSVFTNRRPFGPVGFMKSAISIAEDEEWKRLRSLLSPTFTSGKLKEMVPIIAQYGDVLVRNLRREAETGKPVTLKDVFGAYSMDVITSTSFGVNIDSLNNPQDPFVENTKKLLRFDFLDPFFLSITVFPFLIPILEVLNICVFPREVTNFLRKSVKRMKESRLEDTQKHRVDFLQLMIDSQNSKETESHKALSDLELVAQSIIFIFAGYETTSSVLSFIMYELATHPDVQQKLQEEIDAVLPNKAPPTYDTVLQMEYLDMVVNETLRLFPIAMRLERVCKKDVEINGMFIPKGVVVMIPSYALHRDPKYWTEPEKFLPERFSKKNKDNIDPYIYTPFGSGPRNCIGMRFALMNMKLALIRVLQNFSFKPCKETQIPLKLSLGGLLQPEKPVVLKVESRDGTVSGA
Sequence of Cytochrome P450 2D6 (Homo sapiens) (P10635 whole entry, looked up): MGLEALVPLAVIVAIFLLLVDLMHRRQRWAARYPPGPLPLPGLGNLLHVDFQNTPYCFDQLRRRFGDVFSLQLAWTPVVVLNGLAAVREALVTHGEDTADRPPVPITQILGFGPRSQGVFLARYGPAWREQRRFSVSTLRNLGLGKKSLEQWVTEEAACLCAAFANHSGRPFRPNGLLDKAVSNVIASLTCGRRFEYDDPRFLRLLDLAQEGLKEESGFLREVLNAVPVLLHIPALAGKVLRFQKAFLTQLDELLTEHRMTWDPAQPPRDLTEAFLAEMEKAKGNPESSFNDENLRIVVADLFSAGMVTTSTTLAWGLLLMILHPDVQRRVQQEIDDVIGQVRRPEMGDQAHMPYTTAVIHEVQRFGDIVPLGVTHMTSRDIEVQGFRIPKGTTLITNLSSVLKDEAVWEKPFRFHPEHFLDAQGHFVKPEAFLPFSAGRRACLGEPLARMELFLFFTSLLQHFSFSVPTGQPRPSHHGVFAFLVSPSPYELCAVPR
Sequence of Cytochrome P450 2C19 (Homo sapiens) (P33261 whole entry, looked up): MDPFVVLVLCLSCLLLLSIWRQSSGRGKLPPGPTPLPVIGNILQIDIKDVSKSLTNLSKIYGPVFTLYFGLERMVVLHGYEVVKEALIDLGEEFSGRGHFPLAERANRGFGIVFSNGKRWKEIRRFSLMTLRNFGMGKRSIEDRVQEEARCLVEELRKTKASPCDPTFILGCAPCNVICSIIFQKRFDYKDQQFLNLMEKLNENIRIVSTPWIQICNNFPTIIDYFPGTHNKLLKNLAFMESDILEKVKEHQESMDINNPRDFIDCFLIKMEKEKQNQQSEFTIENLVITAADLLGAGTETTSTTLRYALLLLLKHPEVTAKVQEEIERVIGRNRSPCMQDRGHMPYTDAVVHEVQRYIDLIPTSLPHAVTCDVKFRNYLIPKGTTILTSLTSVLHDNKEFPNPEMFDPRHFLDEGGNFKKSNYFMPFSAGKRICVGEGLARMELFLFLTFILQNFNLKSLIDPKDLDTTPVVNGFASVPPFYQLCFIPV

In the case of `Cn1cccc1C(=O)N1CCC2(CCN(Cc3ccncc3)CC2)CC1`, the Potency in [1] is > 11.4 µM (inactive); in [3], 15.8 µM (active). Further, the results for the activity change, negative = inhibition in [2] and in [9] were -3.94% (inactive) and 4.51% (inactive), respectively. Further, the activity, negative = inhibition in assay [4] is -9.94% (inactive). Also, the Potency entry in assay [5], in [6] and in [7] was “inactive” each time. In addition, the activation in assay [8] is -5.1% (inactive). The max response in assay [9] (setting [14]) was -5.01%; in assay [9] (setting [15]), 3.28%. Also, the outcome in assay [10] was inactive.
Consider `N#Cc1cccc(NC(=O)N2CC3(CCN(C(=O)c4cc(C(F)(F)F)cc(C(F)(F)F)c4)CC3)C2)c1`, for which the Potency in [1] is > 11.4 µM (inactive); in assay [3] it was 12.6 µM (active); in assay [11], > 46 µM (inactive); in assay [12], 631 nM (active). Besides, the figures for the activity change, negative = inhibition in assay [2] and in assay [9] were -13.9% (inactive) and -0.946% (inactive), respectively. Moreover, the activity, negative = inhibition in assay [4] was -7.2% (inactive). Further, the Potency result in [5], in assay [6] and in assay [7] was “inactive” each time. Further, the max response in assay [9] (setting [14]) was found to be 14%; in assay [9] (setting [15]) it was 14.4%. Moreover, the outcome in assay [10] was inactive.
In the case of `O=S(=O)(c1ccccc1)N1CCC2(CCN(Cc3ccccc3)CC2)CC1`, the Potency in assay [1] is > 11.4 µM (inactive); in assay [11], > 46 µM (inactive). Moreover, the values for the activity change, negative = inhibition in assay [2] and in [9] were 5.55% (inactive) and 3.53% (inactive), respectively. The Potency entry in [3], in assay [5] and in assay [6] was “inactive” throughout. In addition, the activity, negative = inhibition in assay [4] is 1.04% (inactive). Moreover, the activation in assay [8] is 14.1% (inactive). Further, the max response in [9] (setting [14]) was found to be 18.1%; in assay [9] (setting [15]), 22.9%. Besides, the outcome in [10] was inactive.
As to `O=C(c1cccc(F)c1)N1CCC2(CCN(Cc3ccccc3)CC2)CC1`, the Potency in assay [1] was > 11.4 µM (inactive); in assay [11], > 46 µM (inactive); in assay [13], 7.94 µM (active). For the same compound, the activity change, negative = inhibition in [2] is -3.73% (inactive); in assay [9], 2.97% (inactive). In addition, the Potency result in assay [3], in assay [5] and in assay [6] was “inactive” throughout. For the same compound, the activity, negative = inhibition in assay [4] was 0.711% (inactive). Moreover, the max response is 6.47% in [9] (setting [14]) and 15.1% in assay [9] (setting [15]). In addition, in [10], the outcome was inactive.
On to `COCC(=O)N1CCC2(CCCN(c3ncccn3)C2)CC1`, for which the Potency in assay [1] is > 11.4 µM (inactive); in assay [11] it was > 46 µM (inactive). The activity change, negative = inhibition in assay [2] is -5.71% (inactive); in assay [9], 7.95% (inactive). Further, the Potency entry in assay [3], in [5] and in assay [6] was “inactive” throughout. Also, the activity, negative = inhibition in [4] was -7.69% (inactive). Further, the activation in assay [8] is 11.9% (inactive). The max response in assay [9] (setting [14]) amounted to 9.8%; in assay [9] (setting [15]), 21.8%. In addition, the result in assay [10] was inactive.
